Consider 9 molecules from PubChem BioAssay (NCI).

Among the test systems are SR leukemia; OVCAR-8 ovarian; OVCAR-5 ovarian; OVCAR-4 ovarian; SK-OV-3 ovarian; IGROV1 ovarian; OVCAR-3 ovarian; HS 578T breast; NCI/ADR-RES ovarian; T-47D breast; BT-549 breast; MDA-MB-435 melanoma; SW-620 colon; MCF7 breast; HCT-116 colon; HCC-2998 colon; KM12 colon; RPMI-8226 leukemia.
Common to all, as to assay: NCI-60 one-dose screen, 48 h (100 = growth as untreated, 0 = no growth, -100 = all killed)
Conditions in all cases: 10 µM unless noted

About 83,000 compounds went through this panel and 20% of them were active in at least one assay; those are over-represented in the sample as a whole.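 Testing used 96-well plates and a 48-hour single-concentration exposure. Example: -40 means 40% of the starting cells died.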 Values without a mark were called inactive. Calls of active or inactive are those of the source. The calls were made as follows: active = growth percent below 10; inactive = the rest.

With `CCCCCc1ccc(S(=O)(=O)Nc2cc(-c3csc(NC(=O)CN4CCN(C)CC4)n3)ccc2OC)cc1`, the growth in the experiment on SR leukemia was -20.3% (active); in the experiment on OVCAR-8 ovarian, 50.8%; in the experiment on OVCAR-5 ovarian, 62.4%; in the experiment on OVCAR-4 ovarian, 41.8%; with SK-OV-3 ovarian it was 73.4%; in the experiment with IGROV1 ovarian it was 14.2%. For the same molecule, the growth in the experiment on OVCAR-3 ovarian is -19.4% (active); in the experiment on HS 578T breast, -30.3% (active); in the experiment with NCI/ADR-RES ovarian, 41.9%; in the experiment with T-47D breast it was -24.3% (active); in the experiment with BT-549 breast, 87.7%; in the experiment with MDA-MB-435 melanoma, -84.1% (active). The growth was -26.9% (active) in the experiment with SW-620 colon; -63.8% (active) with MCF7 breast; -70.8% (active) with HCT-116 colon; -50.2% (active) in the experiment on HCC-2998 colon; 25.8% in the experiment on KM12 colon.
As to `Clc1ccc(N/N=c2/oc3ccccc3cc2-c2cc3ccccc3[nH]2)cc1`, the growth with SR leukemia was 90.8%; with OVCAR-8 ovarian, 62.3%; in the experiment with OVCAR-5 ovarian it was 83.4%; in the experiment with OVCAR-4 ovarian it was 69.5%; in the experiment with SK-OV-3 ovarian, 89.6%; in the experiment on IGROV1 ovarian, 57.2%. Besides, the growth in the experiment with OVCAR-3 ovarian is 47.7%; with HS 578T breast it was 103%; in the experiment on NCI/ADR-RES ovarian, 78.5%; with T-47D breast, 40.4%; in the experiment with BT-549 breast, 80.3%; with MDA-MB-435 melanoma, -71.4% (active). Also, the growth in the experiment on SW-620 colon was 78.7%; with MCF7 breast it was 53.3%; with HCT-116 colon, 66.9%; with HCC-2998 colon, 95.6%; in the experiment on KM12 colon, 58.1%.
On to `CC(C)(C)c1ccc(CC(=O)Nc2sc3c(c2C(N)=O)CCC(=O)C3)cc1`, for which the growth in the experiment with RPMI-8226 leukemia is -20.7% (active); in the experiment on OVCAR-8 ovarian, 11.1%; with OVCAR-5 ovarian it was 7% (active); in the experiment on OVCAR-4 ovarian, -32.2% (active); in the experiment with SK-OV-3 ovarian, 9.81% (active); in the experiment on IGROV1 ovarian, 8.85% (active). Further, the growth was -36% (active) in the experiment on OVCAR-3 ovarian; 33.6% in the experiment with HS 578T breast; 3.51% (active) with NCI/ADR-RES ovarian; -15.4% (active) with T-47D breast; 9.57% (active) in the experiment with BT-549 breast; 1.24% (active) in the experiment with MDA-MB-435 melanoma. Further, the growth in the experiment on SW-620 colon is 3.83% (active); with MCF7 breast, 5.89% (active); with HCT-116 colon, 5.7% (active); in the experiment on HCC-2998 colon it was 25.5%; with KM12 colon, -3.85% (active).
As for `O=C(c1ccc(O)c(C(=O)N2Cc3ccc(OCCC[P+](c4ccccc4)(c4ccccc4)c4ccccc4)cc3C2)c1)N1Cc2cccc(F)c2C1`, the growth was 54.5% in the experiment with SR leukemia; 77.5% in the experiment with OVCAR-8 ovarian; 102% with OVCAR-5 ovarian; 91.4% in the experiment on OVCAR-4 ovarian; 114% with SK-OV-3 ovarian; 43.8% with IGROV1 ovarian. Further, the growth in the experiment with HS 578T breast is 72.4%; with NCI/ADR-RES ovarian it was 108%; in the experiment on T-47D breast it was 38.7%; with BT-549 breast, 65.9%; with MDA-MB-435 melanoma, 57.1%; with SW-620 colon, 76.2%. In addition, the growth in the experiment on MCF7 breast was 51.9%; with HCT-116 colon, 96.9%; with HCC-2998 colon it was 68.4%; in the experiment with KM12 colon, 57.8%.
With `COc1cc(-c2nn(C(C)(C)C)cc2-c2ccnc(NCCCNS(=O)(=O)c3ccc(C)cc3)n2)ccc1Cl`, the growth in the experiment with SR leukemia was 51.3%; in the experiment with OVCAR-8 ovarian, 89.8%; in the experiment on OVCAR-5 ovarian, 88.1%; in the experiment on OVCAR-4 ovarian, 56.3%; in the experiment on SK-OV-3 ovarian, 106%; with IGROV1 ovarian it was 62.8%. Also, the growth in the experiment on OVCAR-3 ovarian is 95.5%; in the experiment with HS 578T breast, 76.6%; in the experiment on T-47D breast it was 84.6%; in the experiment on MDA-MB-435 melanoma it was 92.2%; in the experiment on SW-620 colon, 93.7%; with MCF7 breast it was 79.8%. Further, the growth with HCT-116 colon is 67.4%; in the experiment on HCC-2998 colon, 115%; in the experiment with KM12 colon it was 94%.
As for `CC1=NC2=NN3C(=NN2C(c2ccccc2)=C1)N=NC(c1ccc(Br)cc1)=C3c1ccc(Br)cc1`, the growth was 102% in the experiment with SR leukemia; 104% in the experiment on OVCAR-5 ovarian; 108% with OVCAR-4 ovarian; 116% in the experiment with SK-OV-3 ovarian; 99.3% in the experiment with IGROV1 ovarian; 114% with OVCAR-3 ovarian. Besides, the growth was 105% with HS 578T breast; 119% in the experiment on NCI/ADR-RES ovarian; 108% in the experiment on T-47D breast; 115% with BT-549 breast; 110% in the experiment on MDA-MB-435 melanoma; 96.6% with SW-620 colon. The growth was 94.4% with MCF7 breast, 117% in the experiment with HCT-116 colon, 112% in the experiment with HCC-2998 colon and 104% in the experiment on KM12 colon.
Take `O=S(=O)(Nc1ccc(I)cc1Cl)c1ccc(-c2cnc(C3CC3)o2)cc1`: the growth with SR leukemia is 34.5%; with OVCAR-8 ovarian, 62.2%; with OVCAR-5 ovarian, 75.4%; with OVCAR-4 ovarian, 67%; in the experiment on SK-OV-3 ovarian, 57.8%; with IGROV1 ovarian, 43.2%. Also, the growth was -10.4% (active) in the experiment with OVCAR-3 ovarian; 17.3% with HS 578T breast; 28.1% in the experiment on NCI/ADR-RES ovarian; 31.7% in the experiment with T-47D breast; 34.9% in the experiment on BT-549 breast; -4.66% (active) in the experiment with MDA-MB-435 melanoma. Further, the growth with SW-620 colon was 17.9%; in the experiment with MCF7 breast, 23.1%; with HCT-116 colon, 22.1%; in the experiment on HCC-2998 colon it was 78.6%; in the experiment on KM12 colon, 26%.
As to `O=C1CCCC2=C1C(c1c[nH]c3ccc(Br)cc13)Cc1cc(Br)ccc1N2` (configuration not stated), the growth was 33.3% in the experiment on SR leukemia; 66.2% in the experiment with OVCAR-5 ovarian; 101% with OVCAR-4 ovarian; 44.7% with SK-OV-3 ovarian; 24.1% in the experiment on IGROV1 ovarian; 27.2% with OVCAR-3 ovarian. In addition, the growth in the experiment with HS 578T breast was 20.2%; with NCI/ADR-RES ovarian, 21.4%; with T-47D breast, 20.7%; in the experiment with BT-549 breast, 39.4%; in the experiment with MDA-MB-435 melanoma it was -10.2% (active); with SW-620 colon it was 22.7%. Besides, the growth with MCF7 breast is 23.4%; in the experiment on HCT-116 colon, 19.3%; with HCC-2998 colon, 68.2%; with KM12 colon it was 21.7%.
`CC(=O)O[C@@H]1C(=O)N(c2cnccn2)[C@H]1c1ccccc1[N+](=O)[O-]`: the growth was 11.5% in the experiment on SR leukemia; -20.5% (active) with OVCAR-8 ovarian; 26.8% with OVCAR-5 ovarian; 66.6% in the experiment on OVCAR-4 ovarian; 32.6% with SK-OV-3 ovarian; 13.6% in the experiment on IGROV1 ovarian. Besides, the growth with HS 578T breast was 13.8%; with NCI/ADR-RES ovarian, 26.7%; in the experiment with T-47D breast, 85.2%; in the experiment with BT-549 breast, -13.3% (active); in the experiment on MDA-MB-435 melanoma, -38.7% (active); with SW-620 colon it was 20.1%. Besides, the growth in the experiment with MCF7 breast is 15.5%; with HCT-116 colon, -14.2% (active); in the experiment on HCC-2998 colon, 31.5%; in the experiment with KM12 colon it was -2.26% (active).
